The results in this text go back to PubChem BioAssay (Tox21).

Experiment [1] in a line: A CellTox Green Cytotoxicity Assay to monitor cytotoxicity in HEK293 cells - 40 hour (AID 1224871). Note: nearly all actives have a fitted effect of over 45% in size. Note: potency is the fitted concentration of half-maximal effect. In a few lines:
(§1)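 Seeding of HEK293 cells together with cytotoxicity dye preceded a 5 h incubation at 37 C/5% CO2. Test compounds in DMSO were then added and fluorescence monitored across 40 h.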

Experiment [2] can be described thus: qHTS RealTime-Glo MT Cell Viability Assay in HEK293 cells - 16 hour (AID 1224872). Note: nearly all actives have a fitted effect of over 50% in size. Note: potency is the fitted concentration of half-maximal effect. In a few lines:
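Cells + reagent dispensed (600 cells/well, HEK293) → 5 h at 37 C/5% CO2 → 23 nL compound in DMSO pinned → 40 h at 37 C → luminescence read at 0, 8, 16, 24, 32, 40 h.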
Background: Quantitative high-throughput screening tests each substance at several concentrations.

A short description of experiment [3]: qHTS RealTime-Glo MT Cell Viability Assay in HepG2 cells - 8 hour (AID 1224873). Note: nearly all actives have a fitted effect of over 55% in size. Note: potency is the fitted concentration of half-maximal effect. The procedure, abridged:
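HepG2 cells mixed with RealTime-Glo MT reagents (NanoLuc plus cell-permeant prosubstrate) were seeded at 600 cells/well, incubated 5 h at 37 C/5% CO2, then pinned with compounds in DMSO; nonlytic luminescence tracked viability during 40 h treatment.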

A short description of experiment [4]: qHTS RealTime-Glo MT Cell Viability Assay in HEK293 cells - 40 hour (AID 1224874). Note: nearly all actives have a fitted effect of over 50% in size. Note: potency is the fitted concentration of half-maximal effect. The conditions noted are these: RealTime-Glo luminescence; max response: active compounds read low. The procedure, abridged: (§2)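 Tox21 screen in HEK293 using RealTime-Glo MT chemistry, with cells and reagent co-dispensed. Luminescence proportional to viable cell number was captured at intervals during 40 h compound exposure at 37 C.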

The nature of experiment [5]: A CellTox Green Cytotoxicity Assay to monitor cytotoxicity in HEK293 cells - 24 hour (AID 1224875). Note: nearly all actives have a fitted effect of over 45% in size. Note: potency is the fitted concentration of half-maximal effect. The procedure, abridged: as §1
Experiment [6] in a line: A CellTox Green Cytotoxicity Assay to monitor cytotoxicity in HepG2 cells - 16 hour (AID 1224876). Note: nearly all actives have a fitted effect of over 45% in size. Note: potency is the fitted concentration of half-maximal effect. In a few lines:
(§3)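 Nonlytic assay: viable cells exclude the dye, so fluorescence scales with cell death. HepG2 at 600 cells/well, compounds added after 5 h, signal read across 40 h.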

The nature of experiment [7]: qHTS RealTime-Glo MT Cell Viability Assay in HepG2 cells - 32 hour (AID 1224877). Note: nearly all actives have a fitted effect of over 55% in size. Note: potency is the fitted concentration of half-maximal effect. The procedure, abridged:
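Real-time, nonlytic viability: 600 HepG2 cells/well mixed with NanoLuc enzyme plus prosubstrate; 5 h settle, compound (DMSO) added by pintool; luminescence monitored over 40 h at 37 C.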

Experiment [8] can be described thus: A CellTox Green Cytotoxicity Assay to monitor cytotoxicity in HepG2 cells - 24 hour (AID 1224878). Note: nearly all actives have a fitted effect of over 45% in size. Note: potency is the fitted concentration of half-maximal effect. The procedure, abridged: as §3
The nature of experiment [9]: A CellTox Green Cytotoxicity Assay to monitor cytotoxicity in HepG2 cells - 40 hour (AID 1224879). Note: nearly all actives have a fitted effect of over 40% in size. Note: potency is the fitted concentration of half-maximal effect. In a few lines: as §3
Experiment [10] in a line: qHTS RealTime-Glo MT Cell Viability Assay in HEK293 cells - 0 hour (AID 1224880). The procedure, abridged: as §2

“And” between values parts separate entries of the source, which are not always exact repeats. Equal entries are not always repeated. Records with an inconclusive call do not appear. A number with no mark means an inactive call. The source made the active and inactive calls. Calls come from the whole dose curve; as a rule, active = well fitted curve in the direction sought with a large enough effect in the repeat runs; inconclusive = weak or mixed curves; inactive = no such curve, though single readings can be large; an effect the other way counts as inactive or inconclusive.
% is set by controls: 0 for no effect and ±100 for the full control effect.

In the case of `CC(C)NC[C@@H](O)COc1ccc(CC(N)=O)cc1`, the Potency entry in experiment [1], in experiment [2], in [3], in experiment [5], in [6] and in [7] was “inactive” each time. For the same compound, the Potency entry in experiment [8], in experiment [9] and in experiment [10] was “inactive” throughout. In experiment [4], the max response was -0.295%.
In the case of `CN(C)C(=O)COC(=O)Cc1ccc(OC(=O)c2ccc(N=C(N)N)cc2)cc1`, the Potency entry in experiment [1], in [2], in [3], in [5], in [6] and in experiment [7] was “inactive” in each case. Moreover, the Potency entry in experiment [8], in experiment [9] and in [10] was “inactive” throughout. Also, the max response in [4] is 5.33%.
Consider `Nc1nc(N)nc(-c2cc(Cl)ccc2Cl)n1`, for which the Potency entry in [1], in experiment [2], in experiment [3], in [5], in experiment [6] and in experiment [7] was “inactive” in each case. Further, the Potency entry in experiment [8], in experiment [9] and in [10] was “inactive” each time. Further, the max response in [4] is 3.58%.
As to `Oc1ccccc1O`, the Potency result in experiment [1], in experiment [3], in experiment [5], in experiment [6], in experiment [7] and in experiment [8] was “inactive” throughout. In addition, the Potency result in experiment [9] and in experiment [10] was “inactive” throughout. Besides, the Potency in experiment [2] is 55.6 µM (active) and 49 µM (active); in [4], 35.1 µM (active) and 24.5 µM (active).
On to `CCN(CC)C(=O)c1cc(S(=O)(=O)Cc2ccccc2)c(N2CCC(c3ccccc3)CC2)cc1N(CC)CCN(C)C`, for which the Potency in experiment [1] is 17.2 µM (active); in experiment [2], 15.3 µM (active); in experiment [3], 17.2 µM (active); in [4] it was 7.67 µM (active); in experiment [5] it was 19.3 µM (active); in experiment [6] it was 17.2 µM (active). In addition, the Potency in [7] is 17.2 µM (active); in [8], 17.2 µM (active); in experiment [9], 13.6 µM (active). In experiment [10], the Potency result was “inactive”.
For `CCCCC/C=C\C/C=C\CCCCCCCC(=O)O`, the Potency result in experiment [1], in experiment [2], in experiment [3], in [5], in experiment [6] and in experiment [7] was “inactive” in each case. Further, the Potency entry in [8], in [9] and in [10] was “inactive” throughout. The max response in experiment [4] was 6.43% and 5.51%.
Turning to `OC/C=C/CO`, the Potency entry in experiment [1], in [2], in [3], in experiment [5], in [6] and in experiment [7] was “inactive” throughout. Also, the Potency entry in experiment [8], in [9] and in experiment [10] was “inactive” each time. In experiment [4], the max response is 0.626%.
As to `Cc1cc(-n2nc3ccc(Cl)cc3n2)c(O)c(C(C)(C)C)c1`, the Potency entry in [1], in [2], in experiment [3], in experiment [5], in experiment [6] and in [7] was “inactive” in each case. In addition, the Potency result in experiment [8], in [9] and in [10] was “inactive” in each case. For the same compound, the max response in experiment [4] is -5.47%.
For `CCc1ccc(Br)cc1`, the Potency result in [1], in [2], in [3], in experiment [5], in [6] and in [7] was “inactive” in each case. The Potency result in experiment [8], in experiment [9] and in experiment [10] was “inactive” each time. Also, the max response in experiment [4] is 5.1%.
As for `O=C(O)[C@H](O)[C@@H](O)[C@H](O[C@@H]1O[C@H](CO)[C@H](O)[C@H](O)[C@H]1O)[C@H](O)CO`, the Potency entry in experiment [1], in experiment [2], in [3], in experiment [5], in experiment [6] and in [7] was “inactive” each time. For the same compound, the Potency entry in experiment [8], in [9] and in experiment [10] was “inactive” each time. Further, in experiment [4], the max response is 11.3%.
With `Cc1c(F)c(N2CCNC(C)C2)cc2c1c(=O)c(C(=O)O)cn2C1CC1` (centres undefined), the Potency entry in experiment [1], in [2], in experiment [3], in experiment [5], in [6] and in experiment [7] was “inactive” in each case. The Potency result in experiment [8], in experiment [9] and in experiment [10] was “inactive” each time. For the same compound, the max response in experiment [4] is 11.8%.
In the case of `C#CC1(O)CC[C@H]2[C@@H]3CCC4=CCCC[C@@H]4[C@H]3CC[C@@]21C` (some centres undefined), the Potency is 34.7 µM (active) and 21.3 µM (active) in [1]; 19.5 µM (active) and 21.3 µM (active) in [2]; 21.3 µM (active) in experiment [3]; 19.5 µM (active) and 19 µM (active) in experiment [4]; 21.9 µM (active) and 21.3 µM (active) in experiment [5]; 34.7 µM (active) and 19 µM (active) in experiment [6]. Also, the Potency in [7] is 23.9 µM (active); in experiment [8] it was 34.7 µM (active) and 19 µM (active); in experiment [9], 38.9 µM (active) and 21.3 µM (active). Moreover, in experiment [10], the Potency result was “inactive”.
Regarding `O=C(Oc1ccccc1)Oc1ccccc1`, the Potency entry in experiment [1], in experiment [2], in experiment [3], in experiment [5], in experiment [6] and in experiment [8] was “inactive” in each case. Also, the Potency result in experiment [9] and in [10] was “inactive” throughout. Besides, the max response in experiment [4] is -21%. Besides, the Potency in experiment [7] is 48.8 µM (active).
`CCC(C)[O-].CCC(C)[O-].CCOC(=O)/C=C(/C)[O-].[Al+3]`: the Potency result in [1], in experiment [2], in experiment [3], in [5], in [6] and in experiment [7] was “inactive” each time. For the same compound, the Potency result in experiment [8], in experiment [9] and in [10] was “inactive” in each case. The max response in [4] is 0.788%.
Turning to `Cc1c(C)c2c(c(C)c1OC(=O)c1cccnc1)CC[C@@](C)(CCC[C@H](C)CCC[C@H](C)CCCC(C)C)O2`, the Potency result in [1], in experiment [2], in [3], in experiment [5], in experiment [6] and in experiment [7] was “inactive” each time. For the same compound, the Potency result in experiment [8], in experiment [9] and in [10] was “inactive” in each case. For the same compound, the max response in experiment [4] is -1.07%.
Consider `O=C(O)c1cc(N=Nc2ccc([N+](=O)[O-])cc2)ccc1O`, for which the Potency result in experiment [1], in experiment [2], in experiment [3], in experiment [5], in experiment [6] and in [7] was “inactive” in each case. For the same compound, the Potency entry in experiment [8] and in [9] was “inactive” each time. For the same compound, in experiment [4], the max response is -17%.
